# Reference: PubChem BioAssay
# Activity calls are given as the source filed them. Unless noted, the rule behind the calls is not given here.
# Assays:
# [1] = compounds binding Alexa647 anti-His antibody – biochemical, small-molecule microarray, 635 nm fluorescence, artefact control for SMM control protein annotation, primary screen (AID 1128); conditions: higher = more signal;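 note: score merges feature fluorescence with signal-to-noise for each printed compound spot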
# [2] = system: Human papillomavirus type 1a E7 protein (residues 1-88); experiment: HPV1a E7 small-molecule binders, primary screen, biochemical, small-molecule microarray, residues 1-88, 635 nm (AID 1129); conditions: small-molecule microarray binding, fluorescence 635 nm; higher = more signal
# [3] = target: Focal adhesion kinase 1 (Homo sapiens) (UniProt Q05397); experiment: PTK2 protein binding on printed compound slides – biochemical, small-molecule microarray, 635/667 nm fluorescence, BSA, DTT, primary screen (AID 1130); conditions: 635 nm fluorescence, higher = more signal;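 note: composite of spot emission at 667 nm and signal to noise over triplicate slides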
# [4] = system: Fibrinogen (Alexa647-labelled); experiment: Alexa647-fibrinogen binding to printed small molecules – biochemical, small-molecule microarray, 635/667 nm fluorescence, artefact control for SMM control-protein annotation, profiling panel (AID 1131); conditions: fibrinogen-A647 binding fluorescence, higher = more signal;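 note: z-score merges 667 nm fluorescence with per-spot signal-to-noise over triplicate slides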
# [5] = target: Follistatin (Homo sapiens) (UniProt P19883); experiment: FST protein binding to printed compounds – biochemical, small-molecule microarray, 635/667 nm fluorescence, primary screen (AID 1132); conditions: 635 nm fluorescence, higher = more signal
# [6] = target: Fibroblast growth factor 2 (Homo sapiens) (UniProt P09038); experiment: basic fibroblast growth factor binding to printed compounds – biochemical, small-molecule microarray, 635/667 nm fluorescence, primary screen (AID 1133); conditions: FGF2, fluorescence 635/667, higher = more signal
# [7] = JC-1 mitochondrial potential readout, lung cancer cells – cell-based, A549, JC-1 fluorescence, basal, 24 h, 100 nL, profiling panel (AID 1138); conditions: higher = more signal;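 note: A549 lung adenocarcinoma cells under basal conditions with no added stimulus; test concentration not given here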
# Lefty1 = Lefty1 protein binding to printed compounds – biochemical, small-molecule microarray, 635/667 nm fluorescence, primary screen (AID 1139); conditions: fluorescence 635/667, higher = more signal
# [8] = system: wheat germ agglutinin (Triticum aestivum), Alexa647-labelled; experiment: Alexa647-WGA lectin binding to printed small molecules – biochemical, small-molecule microarray, 635/667 nm fluorescence, artefact control for SMM control-protein annotation, profiling panel (AID 1140); conditions: WGA-A647 binding, 635 nm fluorescence, higher = more signal;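 note: score merges 667 nm feature emission with signal to noise over triplicate slides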
# [9] = target: Luciferin 4-monooxygenase (Photinus pyralis) (UniProt P08659); experiment: inhibition of purified Photinus pyralis luciferase – biochemical, luminescence, purified enzyme, 2006 set, primary screen (AID 1141); conditions: purified firefly luciferase, SteadyGlo luminescence, 30 min; higher = more signal, called active from +8 up or from −8 down;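 note: cell-free assay with purified firefly luciferase at 100 ng per well in PBS; test concentration not given here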
# [10] = system: Wnt5a (protein binding on small-molecule microarray); experiment: small molecules binding Wnt5a protein – biophysical, small-molecule microarray, 635/667 nm fluorescence, primary screen (AID 1142); conditions: 635 nm fluorescence, higher = more signal;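 note: fluorescence read at 667 nm with signal to noise per printed feature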
# [11] = ATP-based viability of Huh7 replicon cells – cell-based, CellTiter-Glo luminescence, basal, 48 h, cytotoxicity control for HCV replication inhibitor project, primary screen (AID 1143); conditions: higher = more signal, called active from +8 up or from −8 down;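 note: Huh7 hepatoma cells carrying a hepatitis C replication reporter with no stimulus; test concentration not given here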
# [12] = Pseudomonas biofilm growth suppression – PAO1 strain, BacTiter-Glo luminescence, LB-PBS, primary screen (AID 1144); conditions: P. aeruginosa PAO1 biofilm, 12 h, higher = more signal
# [13] = basal CRE-LacZ reporter activity in PC12 – cell-based, unstimulated, primary screen (AID 1145); conditions: no forskolin, luminescence, 4.5 h, higher = more signal, called active from +8 up or from −8 down
# [14] = forskolin-driven CRE-LacZ activity in PC12 – cell-based, CRE-LacZ reporter, forskolin-stimulated, primary screen (AID 1146); conditions: luminescence, 4.5 h, higher = more signal, called active from +8 up or from −8 down;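 note: PC12 cells with 6xCRE LacZ reporter stimulated by forskolin 10 µM; beta-galactosidase reporter signal reflecting CREB driven transcription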
# [15] = target: Streptavidin (Streptomyces avidinii) (UniProt P22629); experiment: compounds binding control protein streptavidin – biophysical, small-molecule microarray, 635/667 nm fluorescence, artefact control for SMM compound annotation, primary screen (AID 1147); conditions: higher = more signal;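 note: signal reflects streptavidin binding to arrayed compounds as a control protein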
# [16] = probe aInhba binding on compound microarray – biochemical, small-molecule microarray, 635/667 nm fluorescence, primary screen (AID 1148); conditions: higher = more signal;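 note: score merges 667nm spot fluorescence with signal-to-noise for antibody binding to printed compounds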
# Torsin-1A (Homo sapiens) [17] = target: Torsin-1A (Homo sapiens) (UniProt O14656); experiment: TOR1A wild-type binding on microarray – cell lysate, small-molecule microarray, lysate, 635/667 nm, primary screen (AID 1149); conditions: COS7 hTOR1A-WT lysate, 635 nm fluorescence, higher = more signal
# Torsin-1A (Homo sapiens) [18] = target: Torsin-1A (Homo sapiens) (UniProt O14656); experiment: torsin A mutant lysate binding on microarrays – cell lysate, small-molecule microarray, COS7 lysate, 635/667 nm fluorescence, primary screen (AID 1150); conditions: COS7 hTOR1A mutant lysate, 635 nm fluorescence, higher = more signal;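 note: score pools 667 nm emission and signal to noise measuring lysate protein binding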
# [19] = system: Sonic hedgehog protein (Shh); experiment: Sonic hedgehog microarray binding compounds – biochemical, small-molecule microarray, 635/667 nm fluorescence, primary screen (AID 1151); conditions: 635 nm fluorescence, higher = more signal;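 note: Shh protein binding to compounds spotted on small-molecule microarray slides; score combines spot fluorescence intensity with signal-to-noise across triplicate slides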
# Chain of Streptavidin (Streptomyces avidinii) (P22629 whole entry, looked up): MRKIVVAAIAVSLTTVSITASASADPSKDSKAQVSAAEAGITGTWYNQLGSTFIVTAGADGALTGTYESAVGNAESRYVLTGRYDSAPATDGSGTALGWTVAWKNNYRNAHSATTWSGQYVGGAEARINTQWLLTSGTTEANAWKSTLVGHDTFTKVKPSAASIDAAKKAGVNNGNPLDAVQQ
# Chain of Luciferin 4-monooxygenase (Photinus pyralis) (P08659 whole entry, looked up): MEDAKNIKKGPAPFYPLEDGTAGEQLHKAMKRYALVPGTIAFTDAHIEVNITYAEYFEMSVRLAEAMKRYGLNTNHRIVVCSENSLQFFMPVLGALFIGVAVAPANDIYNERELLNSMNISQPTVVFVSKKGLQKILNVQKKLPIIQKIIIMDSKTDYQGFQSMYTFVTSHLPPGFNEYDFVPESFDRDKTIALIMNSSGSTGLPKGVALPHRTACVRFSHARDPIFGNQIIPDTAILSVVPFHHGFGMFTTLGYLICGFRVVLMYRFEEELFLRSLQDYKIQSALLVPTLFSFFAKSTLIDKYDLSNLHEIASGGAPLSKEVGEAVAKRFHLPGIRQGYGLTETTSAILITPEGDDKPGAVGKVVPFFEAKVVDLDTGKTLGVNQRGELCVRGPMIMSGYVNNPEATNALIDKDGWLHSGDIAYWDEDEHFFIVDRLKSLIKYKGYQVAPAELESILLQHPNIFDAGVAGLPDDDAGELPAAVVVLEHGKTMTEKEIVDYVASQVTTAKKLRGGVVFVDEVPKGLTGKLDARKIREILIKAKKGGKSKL
# Chain of Fibroblast growth factor 2 (Homo sapiens) (P09038 whole entry, looked up): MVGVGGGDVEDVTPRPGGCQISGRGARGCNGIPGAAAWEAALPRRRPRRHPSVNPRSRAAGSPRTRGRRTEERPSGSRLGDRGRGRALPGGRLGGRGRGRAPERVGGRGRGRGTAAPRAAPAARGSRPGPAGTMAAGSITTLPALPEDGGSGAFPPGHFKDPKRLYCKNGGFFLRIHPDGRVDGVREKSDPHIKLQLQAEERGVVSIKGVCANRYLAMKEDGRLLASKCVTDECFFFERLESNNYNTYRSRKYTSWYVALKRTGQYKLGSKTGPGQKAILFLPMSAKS
# Chain of Focal adhesion kinase 1 (Homo sapiens) (Q05397 whole entry, looked up): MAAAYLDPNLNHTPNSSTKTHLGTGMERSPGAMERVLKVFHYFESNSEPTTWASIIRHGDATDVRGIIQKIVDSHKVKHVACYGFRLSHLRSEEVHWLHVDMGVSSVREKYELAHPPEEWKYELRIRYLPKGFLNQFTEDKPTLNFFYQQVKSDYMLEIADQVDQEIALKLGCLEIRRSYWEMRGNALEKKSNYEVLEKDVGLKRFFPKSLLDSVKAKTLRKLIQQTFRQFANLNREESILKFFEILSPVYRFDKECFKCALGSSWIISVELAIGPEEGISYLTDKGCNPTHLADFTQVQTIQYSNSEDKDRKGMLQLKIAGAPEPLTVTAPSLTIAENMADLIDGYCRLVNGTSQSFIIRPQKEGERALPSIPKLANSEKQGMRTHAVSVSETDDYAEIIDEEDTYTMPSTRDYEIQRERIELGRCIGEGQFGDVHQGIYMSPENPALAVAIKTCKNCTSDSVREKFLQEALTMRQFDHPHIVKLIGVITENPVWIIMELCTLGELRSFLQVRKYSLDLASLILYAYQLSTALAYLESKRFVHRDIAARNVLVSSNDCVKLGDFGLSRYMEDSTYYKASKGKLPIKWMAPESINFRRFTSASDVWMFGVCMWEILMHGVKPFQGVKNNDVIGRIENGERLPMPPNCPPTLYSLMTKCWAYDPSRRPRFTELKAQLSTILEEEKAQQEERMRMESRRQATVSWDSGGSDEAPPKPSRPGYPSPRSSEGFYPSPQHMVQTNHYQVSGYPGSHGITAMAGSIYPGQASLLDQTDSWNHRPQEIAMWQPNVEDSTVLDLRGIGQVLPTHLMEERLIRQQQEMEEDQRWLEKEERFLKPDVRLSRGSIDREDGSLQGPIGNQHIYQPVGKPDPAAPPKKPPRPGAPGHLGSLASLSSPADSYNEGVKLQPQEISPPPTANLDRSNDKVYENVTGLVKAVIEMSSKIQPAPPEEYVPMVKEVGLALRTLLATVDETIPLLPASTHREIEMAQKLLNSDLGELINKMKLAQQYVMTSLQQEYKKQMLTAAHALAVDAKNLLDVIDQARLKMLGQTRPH
# Chain of Follistatin (Homo sapiens) (P19883 whole entry, looked up): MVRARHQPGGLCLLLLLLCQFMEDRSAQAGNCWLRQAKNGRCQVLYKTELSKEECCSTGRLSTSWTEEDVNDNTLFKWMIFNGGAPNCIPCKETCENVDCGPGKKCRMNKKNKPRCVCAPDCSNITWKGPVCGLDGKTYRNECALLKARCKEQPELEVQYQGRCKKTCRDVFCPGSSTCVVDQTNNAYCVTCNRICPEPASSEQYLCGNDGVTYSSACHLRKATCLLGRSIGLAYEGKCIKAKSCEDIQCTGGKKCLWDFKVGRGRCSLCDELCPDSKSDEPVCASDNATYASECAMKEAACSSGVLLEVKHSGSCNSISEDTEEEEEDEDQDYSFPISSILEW
# Chain of Torsin-1A (Homo sapiens) (O14656 whole entry, looked up): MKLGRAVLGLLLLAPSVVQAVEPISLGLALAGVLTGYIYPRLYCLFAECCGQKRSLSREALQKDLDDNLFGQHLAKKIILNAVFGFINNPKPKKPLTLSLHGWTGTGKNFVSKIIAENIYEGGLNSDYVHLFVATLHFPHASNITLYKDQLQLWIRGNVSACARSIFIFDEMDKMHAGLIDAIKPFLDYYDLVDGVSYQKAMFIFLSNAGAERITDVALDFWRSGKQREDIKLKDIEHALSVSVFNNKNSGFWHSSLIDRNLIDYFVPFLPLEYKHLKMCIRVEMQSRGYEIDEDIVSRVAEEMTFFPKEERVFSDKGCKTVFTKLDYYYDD
SMILES,composite z-score [1],composite z-score [2],composite z-score [3],composite z-score [4],composite z-score [5],composite z-score [6],z-score [7],composite z-score (Lefty1),composite z-score [8],z-score [9],composite z-score [10],z-score [11],z-score [12],z-score [13],z-score [14],composite z-score [15],composite z-score [16],composite z-score (Torsin-1A (Homo sapiens) [17]),composite z-score (Torsin-1A (Homo sapiens) [18]),composite z-score [19]
O=C1C2C=CC(C(O)c3cccc(O)c3)N(Nc3ccccc3F)C2C(=O)N1c1ccccc1 (stereo not given),0.933,0.137,0.158,0.327,0.434,-0.214,-0.846,0.474,0.248,0.883 (inactive),-0.333,-6.08 (inactive),-2.21 (inactive),-0.471 (inactive),-0.556 (inactive),-0.344,-0.21,-0.701,0.239,0.0048
[N-]=[N+]=NCc1ccccc1C[C@]1(C(=O)N2CCCCC2)N=C(c2ccc(OCCCO)cc2)O[C@H]1c1ccccc1,0.582,1.1,0.425,0.714,0.351,0.182,1.17,-0.599,0.762,0.09 (inactive),0.601,-5.06 (inactive),-0.307 (inactive),-0.0017 (inactive),-0.964 (inactive),0.483,-0.0471,0.81,0.139,-0.655
C=C(COC)/C(=C/C[C@H](OC(=O)c1ccncc1)c1ccc(OCCO)cc1)c1cc(C(=O)OC)ccc1OC,1.14,1.18,0.918,0.763,1.38,0.329,-0.408,1.58,0.622,-0.265 (inactive),0.457,-3.86 (inactive),-0.999 (inactive),5.8 (inactive),0.946 (inactive),0.616,-0.0087,0.229,0.132,1.94
COCC1=C([C@H](O)CCc2ccccc2)[C@H](CO)n2c(=O)n(-c3ccccc3)c(=O)n2C1,-0.507,-0.364,-0.044,-0.325,0.0942,1.08,-0.152,-0.0597,0.361,-1.59 (inactive),-0.419,-1.24 (inactive),-0.84 (inactive),0.129 (inactive),-0.2 (inactive),-0.101,-0.154,-0.115,-0.414,0.199
CCCC=C(CCC)[C@@H](NC(=O)c1ccco1)c1ccc(C(=O)OC)cc1,1.24,1.26,0.601,0.984,0.649,-0.181,-1.67,0.119,1.31,2.66 (inactive),0.22,-3.84 (inactive),0.737 (inactive),0.0143 (inactive),0.514 (inactive),1.92,0.218,0.0918,0.918,-0.276
CC(C)C[C@H]1NC(=O)[C@H](Cc2ccccc2)NC(=O)[C@@]23C(=O)N[C@@H](Cc4ccccc4)C2[C@H](C)[C@@]2(C)O[C@H]2C3/C=C/C/C=C\CNC1=O (stereo not given in full),0.701,0.475,0.899,0.315,0.927,1.01,-0.000177,0.376,0.658,-0.179 (inactive),0.116,-1.29 (inactive),0.338 (inactive),0.67 (inactive),0.105 (inactive),0.494,-0.0552,0.471,0.855,0.889
COc1ccc(CCNC(=O)[C@@H]2c3ccccc3C(=O)N(CC34CC5CC(CC(C5)C3)C4)[C@H]2c2ccc(CO)cc2)cc1,1.3,1.15,0.548,0.61,1.07,1.47,0.125,0.867,0.965,1.36 (inactive),0.788,-3.34 (inactive),-2.65 (inactive),0.441 (inactive),-0.887 (inactive),0.4,-0.0006,0.713,0.801,1.4
[N-]=[N+]=NCc1ccccc1[C@@H]1OC(c2ccc(OCCCO)cc2)=N[C@]1(Cc1ccccc1)C(=O)NCc1ccccc1,0.491,1.18,1.11,0.734,0.846,-0.0705,0.012,-0.0948,1.03,0.294 (inactive),0.609,-2.86 (inactive),-0.338 (inactive),-0.585 (inactive),0.0071 (inactive),1.24,-0.0267,0.823,1.1,-0.471
CC(C)=CCN(C(=O)C#Cc1ccccc1)[C@H](CO)c1ccccc1,0.326,0.419,-0.0317,0.237,0.653,0.766,-0.842,0.743,0.146,0.265 (inactive),-0.0314,-8.76 (active),1.15 (inactive),14.3 (active),-4.52 (inactive),-0.131,-0.15,0.423,-0.0045,0.708
